Dicer inh: inhibitors of human Dicer processing of pre-microRNA. AID 1347074. actives 6% (n = 47,000). Q9UPY3. cat-ELCCA pre-miR-21 Dicer processing, chemiluminescence; hits give high values. z-score at 25 µM; in the data active = z-score above about 3, passing the limit was not always enough;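 also: plate controls were vehicle for no effect and no enzyme for full effect; higher signal means more uncleaved substrate so more Dicer inhibition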
Active calls of the source: *. The full list was thinned out, with hits kept by preference.

For Cc1nn(C)c(NCCSCc2c(Cl)cccc2Cl)c1[N+](=O)[O-] the results were Dicer inh 1.4.
Screening CC(C)C1/C(=N\O)CC(c2ccccc2)NC1c1ccccc1 (configuration not stated) returned Dicer inh 0.4.
Screening O=C1CC(C(=O)Nc2ccc(Cl)cc2)SC(=Nc2ccccc2)N1 (configuration not stated) returned Dicer inh -1.2.
Screening O=C(/C=C(\C(=O)c1ccccc1)c1ccccc1)c1ccc2c(c1)OCCO2 returned Dicer inh 0.47.
CCN(CC)c1ccc(Nc2nc(-c3ccccn3)cs2)cc1 was read as Dicer inh 2.3.
`COc1ccc(-c2cc(=O)c3ccccc3o2)cc1` gave Dicer inh 0.02.
`COc1ccc(C2=NN3C(C2)c2ccccc2OC3c2ccc(C)cc2)cc1OC` (configuration not stated) gave Dicer inh 21.
Screening O=C1OC(N2CCN(C(c3ccccc3)c3ccccc3)CC2)c2ccccc21 (configuration not stated) returned Dicer inh 1.2.
Screening CCOC(=O)c1c(NC(=S)NCc2ccccc2)sc2c1CCN(C(=O)OCC)C2 returned Dicer inh 3.7*.
For O=C(O)CSCC(=O)Nc1cccnc1 the results were Dicer inh 5.6*.
CCc1ccc2[nH]c(C(=O)Nc3ccc(Br)c(C)n3)cc2c1 was read as Dicer inh 44*.
For c1cc(-c2nc3c4c5c(sc4ncn3n2)CCCCC5)ccn1 the results were Dicer inh 0.59.
`O=C1C2ON(c3ccccc3)C(c3ccccc3O)C2C(=O)N1c1ccc(Br)cc1` (configuration not stated) gave Dicer inh 3.4*.
`CC(C)(CC(=O)O)CC(=O)N1CCN(c2ccccn2)CC1` gave Dicer inh 4.1*.
For CCOC(=O)C(NC(=O)c1cccc(Cl)c1)(Nc1ccc(F)c(F)c1F)C(F)(F)F (configuration not stated) the results were Dicer inh 0.9.
For O=c1oc2c(-c3cccc(F)c3)cc(O)cc2s1 the results were Dicer inh 5*.
`OCCN(CCO)c1ncnc2c1sc1nc(N3CCOCC3)c3c(c12)CCCC3` gave Dicer inh -0.37.
`Cc1ccc(C(=O)CC(=O)c2ccc(Cl)cc2)c(O)c1` gave Dicer inh 4.4*.
For O=C(CCCSc1nc(-c2ccco2)cc(C(F)(F)F)n1)NC1CCCCC1 the results were Dicer inh -0.99.
Screening COc1ccc(-c2nc3c4c5c(sc4ncn3n2)CCCCC5)cc1OC returned Dicer inh 1.1.
For Cc1ccc2nc3c(cc2c1)c(=O)n(-c1ccccc1)c1c3c(=O)n(C)c(=O)n1C the results were Dicer inh -1.8.
For O=C(CSc1nnc(C2CC2)n1-c1ccc(Cl)cc1)c1ccc(Cl)cc1 the results were Dicer inh 0.27.
Screening CCOC(=O)Cn1cc(C(=O)C2CC2)c2ccccc21 returned Dicer inh 1.8.
COc1ccc(NC(=O)c2sc3nc4c(cc3c2N)CCC4)cc1 was read as Dicer inh 1.
CCOC(=O)c1[nH]c2ccc(F)cc2c1NC(C)=O was read as Dicer inh 2.4.
Screening c1nc(NC2CCCCC2)c2c3c(sc2n1)CCCC3 returned Dicer inh -0.62.
Screening CSCCC1Oc2ccccc2C2CC(c3ccccc3O)=NN12 (configuration not stated) returned Dicer inh 3.8.
Screening Cc1cc(NC(=O)NCCNc2ncccc2C(F)(F)F)c(C(F)(F)F)o1 returned Dicer inh -3.1.
Screening COc1cc(C(F)(F)F)nc2ccc(C)c(NC(=O)Nc3ccc(OC(F)(F)F)cc3)c12 returned Dicer inh 2.4.
For CCN(CC)CCNc1nc2c(c(=O)[nH]c(=O)n2C)n1Cc1ccc(Cl)cc1 the results were Dicer inh -3.5.
Screening CC(C)(C)C(=O)O/N=C/c1ccc2c(c1)OCO2 returned Dicer inh -1.4.
COC(=O)c1sc(C(C)(C)C)cc1NC(=O)C(Cl)(Cl)Cl was read as Dicer inh -0.33.
`CCC(CO)NC(=S)NC1CC2CCC1C2` (configuration not stated) gave Dicer inh -0.03.
`Cc1nn(-c2ccc(C(F)(F)F)cn2)c(=O)o1` gave Dicer inh -0.98.
`CCN(CCC#N)C(=O)c1c(-c2c(Cl)cccc2Cl)noc1C` gave Dicer inh 1.3.
Screening CSC(SC)=C(C#N)S(=O)(=O)c1ccc(Cl)cc1 returned Dicer inh 3.2*.
For C#CCOc1ccc(C2C3=C(CCCC3=O)N(C)C3=C2C(=O)CCC3)cc1 the results were Dicer inh 1.1.
`Cc1ccc(S(=O)(=O)Nc2cc(Cl)c3oc(=O)sc3c2)cc1` gave Dicer inh 11*.
Screening Cn1c(SCC(=O)c2c[nH]c3ccccc23)nnc1C1CCCCC1 returned Dicer inh 2.
`COc1ccc(C2CC(=O)Nc3nc(N)[nH]c(=O)c32)c(OC)c1` (configuration not stated) gave Dicer inh -0.94.
`CC(C)(C)SC(=S)SCC(=O)c1ccc(Cl)cc1` gave Dicer inh -2.7.
`CN(C)/C=N/c1nnc(C(C)(C)C)s1` gave Dicer inh -0.86.
Screening COc1c(Cl)cc(Cl)cc1-c1cn2ccccc2n1 returned Dicer inh -0.51.
For O=C1CCC(=O)N1CNc1ccccn1 the results were Dicer inh 3.4*.
Screening O=S(=O)(CCc1nc2ccccc2[nH]1)CCc1nc2ccccc2[nH]1 returned Dicer inh 0.33.
`Cc1ccc2c(c1)-c1cc(C)nn1C(c1sccc1C)N2` (configuration not stated) gave Dicer inh 0.99.
`CCN(CC)CCn1c(NCc2ccc(Br)cc2)nc2ccccc21` gave Dicer inh 2.9.
For Oc1ccccc1C1=NN2C(C1)c1cc(Cl)ccc1OC2c1cccnc1 (configuration not stated) the results were Dicer inh 4.8.
For Cc1noc(-c2ccc(Cl)cc2)c1C(=O)NNC(=O)c1ccc(C(F)(F)F)cc1 the results were Dicer inh 3.8.
For Cc1cccc(Cn2nc(C(C)(C)C)cc2C(=O)Nc2ccc3c(c2)OCO3)c1 the results were Dicer inh 0.64.
For CNC(=O)c1ncnnc1N(C)C(=O)NCc1ccccc1 the results were Dicer inh 0.99.
For CN(C)c1nc2ccc(O)cc2s1 the results were Dicer inh 1.5.
`CNc1nc2c([nH]1)c(=O)n(C)c(=O)n2C` gave Dicer inh -1.5.
For Fc1ccc(Cn2nnc(-c3ccccc3Cl)n2)cc1 the results were Dicer inh 0.18.
Cn1nnnc1SCCNCc1cc(Cl)ccc1OCc1ccc(Cl)cc1 was read as Dicer inh 0.37.
`COc1cc2c(cc1OC)CN(C(=O)c1ccco1)CC2` gave Dicer inh 5*.
COc1cc(C2C(C#N)=C(N)Oc3n[nH]c(C)c32)ccc1OCc1ccccc1 (configuration not stated) was read as Dicer inh -0.48.
COc1ccc(-c2nc3sc4c(c3c(=O)[nH]2)CCCC4)cc1OC was read as Dicer inh 5.1*.
For O=c1ccn(-c2ccc(Cl)cc2)nc1-c1ccnc(-c2ccccc2)n1 the results were Dicer inh 0.59.
`CC(C)N(CCO)S(=O)(=O)c1ccc(N)cc1` gave Dicer inh 1.1.
CCc1sc(C(C)(C)C)cc1NC(=O)C(Cl)Cl was read as Dicer inh -0.26.
COC(=O)c1cc(C2C(C#N)=C(C)NC3=C2C(=O)CC(C)(C)C3)c(OC)cc1OC (configuration not stated) was read as Dicer inh -0.56.
